# Screening results deposited in PubChem by several laboratories.
# 697 NFkB inh: inhibitors of the PMA/ionomycin-induced NF-kB reporter in 697 B cells; AID 435022; inhibition, % at 4 µM; 697 B-cell NF-kB luciferase reporter, 16 h; actives 0.33% (n = 330,000); in the data active = inhibition above about 35%
# esBAF inh: blocks esBAF chromatin remodeling in mouse ES cells; reporter increase, % at 12.5 µM; actives 2% (n = 350,000); Bmi1-luciferase knock-in reporter, 24 h; 100% = twice the neutral-well signal; AID 602393; in the data active = activation above about 40%; inconclusive = no clear call, values can overlap the other calls;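 also: 0% = median of the plate's neutral control wells and 100% = double that signal; a rise in the Bmi1 reporter signal indicates esBAF inhibition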
# Jurkat NFkB inh: lowers PMA/ionomycin-induced NF-kB signal in Jurkat cells; PMA/ionomycin-induced NF-kB luciferase reporter, luminescence; inhibition, % at 4 µM; actives 0.53% (n = 330,000); AID 435003; in the data active = inhibition above about 50%
# SMARCA2 act: increases SMARCA2 function in MMTV reporter cells; MG213 cells, MMTV-luciferase reporter, dexamethasone, overnight; activation, % at 9.1 µM; actives 1% (n = 370,000); in the data active = activation above about 7.8%;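 also: 0% = vehicle wells and 100% = reference activator wells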
# Gli-Sufu block: antagonists of Gli-Sufu signaling; Sufu-KO-LIGHT fibroblasts, Gli luciferase reporter luminescence; inhibition, % at 5 µM; actives 0.74% (n = 340,000);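 active = inhibition above about 55%, limit read from the data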;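 also: 0% = DMSO-treated cells and 100% = wells with medium but no cells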
# * hit, by the source's call; ? = inconclusive; . = no result shown. Compounds with a hit are over-represented: about 3.3% of the library has one in this group of screens.
SMILES,697 NFkB inh,esBAF inh,Jurkat NFkB inh,SMARCA2 act,Gli-Sufu block
CC1(C)CC(=O)C(/C=N/n2cnc3ccccc3c2=O)=C(O)C1,-20,49*,-2,-1,5
CCC(C)Sc1ccc(-c2nc3ccc(Cl)cn3c2NCc2ccccc2)cc1 (stereo not given),-105,50*,-1,3,-63
CSc1nc2c(cnn2-c2ccccc2)c(=O)n1N,-31,48*,-17,4,-17
O=C1C(Cl)=C(NCCCN2CCOCC2)C(=O)N1CCc1ccccc1,1,0,-12,-4,-6
COc1ccc(/C=C/C(=O)c2c(O)cc(C)oc2=O)c(OC)c1,-49,64*,-41,0,3
O=C(NC1CCCCCC1)c1c(O)c2ccccc2[nH]c1=O,-126,46*,-76,1,7
COC(=O)CCc1sc(Nc2ccccc2)nc1-c1ccc(OC)cc1,-130,.,-135,9.7*,-71
CC(=NNC(=O)c1ccncc1)c1cccc(Br)c1,.,6,.,0,1
CC(=O)c1sc(Nc2ccc3c(c2)OCO3)nc1C,.,47*,.,-3,.
Cc1cc(-c2n[nH]c(=S)n2-c2ccccc2)nn1C,10,.,0,7.9*,-1
O/N=C(\COc1ccccc1O)c1ccccc1,9,12,9,-1,3
O=C(COC(=O)c1ccc(Cl)nc1)NCCc1ccc(Cl)cc1,8,-10,4,-4,11
CCCc1nnc(NC(=S)Nc2ccccc2)s1,-68,.,-56,5,-39
O=C(CSc1nnc(-c2ccccc2)o1)NC1CCCC1,14,.,-1,-2,-9
COc1ccccc1C=NNc1ccc([N+](=O)[O-])cn1,.,4,.,1,-14
COc1ccc(-c2ccc3c(c2)O/C(=C\c2ccsc2)C3=O)cn1,-40,45*,-12,3,-9
CC(C)CC#Cc1ccc2c(c1)O[C@@H](CN(C)C(=O)Cc1cccnc1)[C@@H](C)CN([C@H](C)CO)S2(=O)=O,.,-2,.,.,.
C/C(Cn1cnc([N+](=O)[O-])n1)=N\NC(=O)c1ccccc1,-2,44*,-6,3,2
CN=Cc1cc(-c2ccccc2)sc1O,-12,64*,1,0,-33
CN(C)C(=O)c1cccc(-c2ccc3c(c2)[C@H]2[C@H](CCN2C(=O)c2ccncc2)[C@H](CO)N3C)c1,.,-7,.,.,.
CCC(=O)N(C)C[C@@H]1Oc2cc(-c3cccc(OC)c3)ccc2S(=O)(=O)N([C@@H](C)CO)C[C@H]1C,.,-5,.,.,.
CCNC(=O)Nc1ccc2c(c1)C(=O)N(C)[C@@H]1CC[C@@H](CC(=O)NC3CCCCC3)O[C@@H]1CO2,.,-3,.,.,.
CS(=O)(=O)c1ccc(C(=O)NC2CCCCC2)cc1,-8,4,-2,-2,8
C[C@@H]1CN([C@@H](C)CO)C(=O)c2cccc(NS(=O)(=O)c3cn(C)cn3)c2O[C@H]1CN(C)Cc1ccc(C(F)(F)F)cc1,.,-5,.,.,.
O=C(/C=C/Nc1ccc(Br)cn1)c1cccc(OC(F)F)c1,-64,68*,-33,3,-59
SMILES,697 NFkB inh,esBAF inh,Jurkat NFkB inh,SMARCA2 act,Gli-Sufu block
COCCCN(C(C)=O)c1nc(-c2ccccc2)cs1,-100,46*,-81,4,-80
CN1C(=O)c2cc(NS(=O)(=O)c3ccccc3Cl)ccc2OC[C@@H]2O[C@@H](CC(=O)O)CC[C@@H]21,.,2,.,.,.
N/C(=N\OC(=O)c1cccc2ccccc12)c1cccnc1,-57,44*,-51,8,-34
Cn1ncc2c(Nc3ccc(Br)cc3)nc(Nc3ccc(Br)cc3)nc21,0,-15,16,-4,24
Cc1nc(-c2noc(-c3cccc(Cl)c3)n2)c(C(F)(F)F)o1,-30,.,-28,3,-13
CO[C@@H]1CN(C)C(=O)c2ccc(NC(=O)C3CCCCC3)cc2OC[C@@H](C)N(C(=O)c2ccccc2)C[C@H]1C,.,3,.,.,.
CCCC(=O)N1c2ccccc2C(N(C(C)=O)c2ccccc2)CC1C (stereo not given),24,.,-3,-3,20
Cc1ccc(S(=O)(=O)N[C@@H]2C=C[C@@H](CC(=O)NCCCN(C)C)O[C@H]2CO)cc1,.,0,.,.,.
CC(C)(CNC(=O)c1ccc(-c2ccccc2Cl)o1)N1CCOCC1,-45,71*,-35,7,-10
O=C1CN(C(=O)c2ccccc2)C(c2ccccc2)c2cc(F)ccc2N1 (stereo not given),10,-2,-22,-2,2
Clc1cccc(-c2cc3nc(NCCOc4ccccc4)ccn3n2)c1,.,57*,.,-3,.
CN(C)c1cccc(C(=O)NC2CCCCCC2)c1,-108,44*,-44,6,-50
Cc1ccc(NC(=O)CN(C)S(=O)(=O)c2cccs2)cc1C,-13,98*,3,3,-27
COc1ccccc1CNC(=O)CCNS(=O)(=O)c1ccc2[nH]c(=O)oc2c1,-47,1,-12,2,57*
CCOC(=O)/C(=N/Nc1ccccc1)c1csc(Nc2ccccc2)n1,-10,2,-13,-5,-4
FC(F)Sc1ccc(NC(=S)NC2CCCCC2)cc1,-59,50*,-66,-5,-21
COc1ccc(/C=C2\CCOC2=O)cc1,-3,.,-1,0,4
N/C(=N\OC(=O)c1ccc(Cl)cc1)c1cccnc1,-165,68*,-93,5,-2
COCC(=O)Nc1ccc2c(c1)[C@@H]1C[C@@H](CC(=O)NCc3ccc(OC)cc3)O[C@@H](CO)[C@@H]1O2,.,2,.,.,.
COc1cc(C(=O)Nc2ccc3c(c2)OCCO3)ccc1OC(F)F,-2,70*,-127,6,-56
CC(=O)Nc1ccc2c(c1)Cc1ccc(Cl)cc1-2,.,46*,.,1,-48
Cc1noc(C)c1NC(=O)Nc1ccc2c(c1)C(=O)N([C@@H](C)CO)C[C@@H](C)[C@@H](CN(C)C(=O)CCCN(C)C)OCCCC[C@@H](C)O2,.,5,.,.,.
N#Cc1cc2cc3c(cc2nc1N1CCCCC1)OCCO3,-6,70*,-41,-3,-26
Clc1cccc(Cl)c1C1=NOC(c2nnc(-c3ccccc3)o2)C1 (stereo not given),-38,50*,-13,4,-27
O=C(Nc1ccc(O)c(-c2nc3ccccc3s2)c1)C1=COCCO1,-3,.,11,-3,-2
SMILES,697 NFkB inh,esBAF inh,Jurkat NFkB inh,SMARCA2 act,Gli-Sufu block
CCCCC(=O)Nc1cc2nn(-c3ccc(OC)cc3)nc2cc1C,-170,42*,-120,3,-66
COc1ccc(-c2csc(N3CCC(C(N)=O)CC3)n2)cc1,-40,50*,20,1,-39
O=c1c2c3c(sc2nc(NCCO)n1Cc1ccco1)CCCCC3,-60,80*,-38,4,-32
C(=N\N1CCN(c2ccccn2)CC1)/c1cccc2ccccc12,9,.,-5,-2,1
COc1cc(OC)cc(-c2noc(-c3csc([C@H]4C[C@H](O)[C@@H](CO)O4)n3)n2)c1,.,71*,.,6,.
Cc1nc(-c2ccc(NC(=O)c3ccccc3C)cc2)cs1,.,86*,.,3,-93
CC(=O)Nc1cccc(C(C)C2=CCCCC2)c1 (stereo not given),.,.,.,7.8*,.
CCCC(=O)Nc1ccc2c(c1)OC[C@@H](C)N(C(=O)C1CCCC1)C[C@H](C)[C@H](OC)CN(C)C2=O,.,3,.,.,.
COc1cc(/C=c2\sc3n(c2=O)CCCN=3)ccc1O,1,15,-15,4,-18
